According to the supplement of paper PMC6555819:

Legend:
Assay in all cases: PBM binding z-score (relative to random genomic background probes); higher = stronger binding; sequences stand for … in GC…GCGATTGACAGCGTAGAATGAAGG
[1] = test system: RARb homodimer (NR concentration 270 nM)
Method in brief: (§1)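 Custom Agilent 4×180K protein-binding microarrays carried double-stranded probes. Their 34-nt variable regions held direct-repeat seeds, single-nucleotide variants, half-site ablations and random human genomic background sequences. Arrays were incubated 1 h with ligand-free nuclear receptor dimers in PBS pH 7.4, 2% milk, 0.02% Triton X-100, 1 mM DTT, 0.2 mg/mL BSA and 0.4 mg/ml salmon testes DNA. Antibodies against each partner (one per run) detected binding, and scanned fluorescence was regression-normalized. Binding z-scores use random background probes as reference.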

[2] = test system: RARg:RXRa (NR concentration 270 nM, RXRa partner concentration 90 nM)
Method in brief: as §1

[3] = test system: RARg homodimer (NR concentration 270 nM)
Method in brief: as §1

[4] = test system: RXRa DBDmut IVT, anti-RXR (DBD mutation: RXRa K156A/R161A, NR concentration 90 nM)
Method in brief: as §1

[5] = test system: RXRa homodimer (NR concentration 180 nM)
Method in brief: as §1

[6] = test system: THRa:RXRa (NR concentration 90 nM, RXRa partner concentration 90 nM)
Method in brief: as §1

[7] = test system: THRa homodimer (NR concentration 90 nM)
Method in brief: as §1

[8] = test system: VDR homodimer (NR concentration 270 nM)
Method in brief: as §1

## CGTCAAAGTTCAAGTAAGGTAACGTAAAGCACGC
[1]
  PBM binding z-score: 4.18
[2]
  PBM binding z-score: 5.63
[3]
  PBM binding z-score: 6.15
[4]
  PBM binding z-score: 4.54
[5]
  PBM binding z-score: 4.68
[6]
  PBM binding z-score: 5.33
[7]
  PBM binding z-score: 1.95
[8]
  PBM binding z-score: 3.69

## CGTTCAAGGTCAATGCTAGGTCAGTGAAAGCATT
[1]
  PBM binding z-score: 4.78
[2]
  PBM binding z-score: 7.74
[3]
  PBM binding z-score: 7.18
[4]
  PBM binding z-score: 4.09
[5]
  PBM binding z-score: 5.88
[6]
  PBM binding z-score: 4.72
[7]
  PBM binding z-score: 3.33
[8]
  PBM binding z-score: 3.44

## CAGCCTACGTCAGGGCCAGTATAGGAGGAACGTT
[1]
  PBM binding z-score: -0.0418
[2]
  PBM binding z-score: -0.371
[3]
  PBM binding z-score: -0.021
[4]
  PBM binding z-score: -0.885
[5]
  PBM binding z-score: -0.169
[6]
  PBM binding z-score: -0.415
[7]
  PBM binding z-score: -0.292
[8]
  PBM binding z-score: -0.285

## GCAGACAGGTGACACGCAGGTAACTCAGGGTGGC
[1]
  PBM binding z-score: 0.28
[2]
  PBM binding z-score: 0.798
[3]
  PBM binding z-score: 0.52
[4]
  PBM binding z-score: -0.855
[5]
  PBM binding z-score: 0.715
[6]
  PBM binding z-score: 0.997
[7]
  PBM binding z-score: -0.377
[8]
  PBM binding z-score: -0.397

## CCTCGGAGGACAACATGAGGTCAGAGCTGCCAGA
[1]
  PBM binding z-score: 3.88
[2]
  PBM binding z-score: 3.49
[3]
  PBM binding z-score: 3.52
[4]
  PBM binding z-score: 1.15
[5]
  PBM binding z-score: 2.13
[6]
  PBM binding z-score: 4.08
[7]
  PBM binding z-score: 3.51
[8]
  PBM binding z-score: 2.43

## TCAGACAGGTGAAGGTAACTAAGGTACGCAGTCG
[1]
  PBM binding z-score: 0.841
[2]
  PBM binding z-score: 0.733
[3]
  PBM binding z-score: 0.744
[4]
  PBM binding z-score: 1.14
[5]
  PBM binding z-score: 1.05
[6]
  PBM binding z-score: 1.43
[7]
  PBM binding z-score: 0.595
[8]
  PBM binding z-score: -0.102

## CGAACTAGGTCACAACAGGACAGTGAAGGATGAT
[1]
  PBM binding z-score: 3.02
[2]
  PBM binding z-score: 4.09
[3]
  PBM binding z-score: 4.79
[4]
  PBM binding z-score: 1.63
[5]
  PBM binding z-score: 2.91
[6]
  PBM binding z-score: 4.09
[7]
  PBM binding z-score: 1.16
[8]
  PBM binding z-score: 0.27

## GGAACGAGGGCATTCGAGTTGAAAGCATGGCGAT
[1]
  PBM binding z-score: 0.677
[2]
  PBM binding z-score: 1.02
[3]
  PBM binding z-score: 1.19
[4]
  PBM binding z-score: 3.05
[5]
  PBM binding z-score: 1.12
[6]
  PBM binding z-score: 3.9
[7]
  PBM binding z-score: -0.523
[8]
  PBM binding z-score: 3.1

## GGAAGGAGGGCAAGTTGATAGCAGAGTTTGATGG
[1]
  PBM binding z-score: 2.04
[2]
  PBM binding z-score: 1.51
[3]
  PBM binding z-score: 1.88
[4]
  PBM binding z-score: 0.971
[5]
  PBM binding z-score: 0.655
[6]
  PBM binding z-score: 1.08
[7]
  PBM binding z-score: 1.12
[8]
  PBM binding z-score: 2
